These results are taken from paper PMC7862700, “An all-to-all approach to the identification of sequence-specific readers for epigenetic DNA modifications on cytosine”.

What all share (test): DAPPL (digital affinity profiling via proximity ligation, sequencing); 10 mM Tris-HCl pH 7.5, 50 mM NaCl, 1 mM DTT, 4% glycerol, room temperature, 30 min; GST-TFs on glutathione beads, 16-mer random dsDNA library, 0.1% formaldehyde crosslink after washing; high values mean tight binding
Experiment [1] has as its target T1, FLI1 (Homo sapiens, UniProt Q01543 1-452).
T1 sequence: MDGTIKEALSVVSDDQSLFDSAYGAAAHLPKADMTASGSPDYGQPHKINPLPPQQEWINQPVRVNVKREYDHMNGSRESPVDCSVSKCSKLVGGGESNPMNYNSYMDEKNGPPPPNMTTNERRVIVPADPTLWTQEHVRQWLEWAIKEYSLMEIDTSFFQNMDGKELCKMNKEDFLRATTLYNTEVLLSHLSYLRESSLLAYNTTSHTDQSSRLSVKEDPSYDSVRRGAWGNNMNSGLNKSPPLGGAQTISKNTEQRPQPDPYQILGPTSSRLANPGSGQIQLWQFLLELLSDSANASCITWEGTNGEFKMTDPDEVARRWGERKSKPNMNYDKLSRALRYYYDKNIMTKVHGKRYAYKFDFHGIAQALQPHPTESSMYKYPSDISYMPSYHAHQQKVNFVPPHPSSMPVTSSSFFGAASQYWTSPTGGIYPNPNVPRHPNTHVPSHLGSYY
Conditions: protein: recombinant; tags: N-terminal GST; dsDNA, one strand shown. Summed up: (§1)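 Sequencing on an Illumina NextSeq500 followed washing, crosslinking with 0.1% formaldehyde, proximity ligation (BsaI/T4 ligase, 1 h, 37 °C) and PCR amplification of pools that had been incubated for 30 min at room temperature with 200 nmole of a random double-stranded 16-mer DNA library in Tris/NaCl/DTT/glycerol buffer. Each pool held DNA-barcoded human transcription factors, expressed in yeast as GST fusions and captured on glutathione beads, plus a tag-only sample. Binding signal is a hexamer's read frequency for a factor divided by its frequency in the tag-only sample.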

In experiment [2] the target is T2, ELK1 (Homo sapiens, UniProt P19419 1-428).
T2 sequence: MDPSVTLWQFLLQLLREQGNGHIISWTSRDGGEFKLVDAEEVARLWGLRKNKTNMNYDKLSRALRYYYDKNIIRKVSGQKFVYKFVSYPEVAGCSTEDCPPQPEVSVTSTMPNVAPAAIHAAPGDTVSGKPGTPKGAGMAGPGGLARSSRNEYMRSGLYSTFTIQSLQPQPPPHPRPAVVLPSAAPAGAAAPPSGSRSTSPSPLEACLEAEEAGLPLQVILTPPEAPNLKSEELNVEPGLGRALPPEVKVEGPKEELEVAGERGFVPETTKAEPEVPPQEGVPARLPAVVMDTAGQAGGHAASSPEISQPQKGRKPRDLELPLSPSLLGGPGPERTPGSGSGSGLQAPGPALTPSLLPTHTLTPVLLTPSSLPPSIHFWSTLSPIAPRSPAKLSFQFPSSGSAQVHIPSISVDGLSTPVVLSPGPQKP
The note with it: protein: recombinant; tags: N-terminal GST; dsDNA, one strand shown. The method, boiled down:
as §1

Experiment [3] deals with T3, GABPA (Homo sapiens, UniProt Q06546 1-454).
T3 sequence: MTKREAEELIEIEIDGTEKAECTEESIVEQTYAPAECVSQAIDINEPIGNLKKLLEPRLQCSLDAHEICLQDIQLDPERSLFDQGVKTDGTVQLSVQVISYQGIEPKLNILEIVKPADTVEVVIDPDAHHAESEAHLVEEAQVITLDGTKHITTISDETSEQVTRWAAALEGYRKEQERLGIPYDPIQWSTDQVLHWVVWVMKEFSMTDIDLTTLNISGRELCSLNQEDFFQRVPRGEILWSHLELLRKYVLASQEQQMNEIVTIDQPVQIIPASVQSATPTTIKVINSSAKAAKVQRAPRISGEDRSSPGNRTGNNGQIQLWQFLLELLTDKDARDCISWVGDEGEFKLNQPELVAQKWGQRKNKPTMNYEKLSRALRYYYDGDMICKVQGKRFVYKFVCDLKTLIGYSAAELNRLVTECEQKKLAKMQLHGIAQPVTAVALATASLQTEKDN
Conditions: protein: recombinant; tags: N-terminal GST; dsDNA, one strand shown. Summed up: as §1

The target of experiment [4] is T4, ERG (Homo sapiens, UniProt P11308 1-479).
T4 sequence: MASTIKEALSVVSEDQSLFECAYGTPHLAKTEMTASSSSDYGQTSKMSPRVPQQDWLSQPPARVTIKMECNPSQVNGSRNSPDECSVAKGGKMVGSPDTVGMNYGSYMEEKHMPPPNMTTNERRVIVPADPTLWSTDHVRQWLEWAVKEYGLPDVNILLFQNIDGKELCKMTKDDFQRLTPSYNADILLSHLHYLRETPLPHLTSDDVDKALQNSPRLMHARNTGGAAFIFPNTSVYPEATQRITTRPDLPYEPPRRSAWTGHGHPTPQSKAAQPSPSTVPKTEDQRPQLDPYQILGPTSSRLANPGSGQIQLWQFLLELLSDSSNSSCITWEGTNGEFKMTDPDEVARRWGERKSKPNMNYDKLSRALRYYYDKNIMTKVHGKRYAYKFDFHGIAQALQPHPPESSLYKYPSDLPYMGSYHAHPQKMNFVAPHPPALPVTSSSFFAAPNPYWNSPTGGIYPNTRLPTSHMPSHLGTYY
Conditions: protein: recombinant; tags: N-terminal GST; dsDNA, one strand shown. The method, boiled down: as §1

In experiment [5] the target is ELF1 (Homo sapiens, UniProt P32519 1-619). The note with it: protein: recombinant; tags: N-terminal GST; dsDNA, one strand shown. The method, boiled down:
as §1

The target of experiment [6] is T5, EHF (Homo sapiens, UniProt Q9NZC4 1-300).
T5 sequence: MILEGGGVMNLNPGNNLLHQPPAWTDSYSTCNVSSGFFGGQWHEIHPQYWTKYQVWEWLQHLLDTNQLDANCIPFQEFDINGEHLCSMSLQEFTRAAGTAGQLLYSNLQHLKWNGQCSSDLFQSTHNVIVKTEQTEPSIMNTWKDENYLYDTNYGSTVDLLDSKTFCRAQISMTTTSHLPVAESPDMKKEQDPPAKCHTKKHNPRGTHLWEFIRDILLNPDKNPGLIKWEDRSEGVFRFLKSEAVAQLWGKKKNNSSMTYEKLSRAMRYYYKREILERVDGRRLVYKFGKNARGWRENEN
Conditions: protein: recombinant; tags: N-terminal GST; dsDNA, one strand shown. The method, boiled down:
as §1

Experiment [7] deals with SPIB (Homo sapiens, UniProt Q01892 1-262). The note with it: protein: recombinant; tags: N-terminal GST; dsDNA, one strand shown. The method, boiled down: as §1
Experiment [8] deals with T6, ELK3 (Homo sapiens, UniProt P41970 1-407).
T6 sequence: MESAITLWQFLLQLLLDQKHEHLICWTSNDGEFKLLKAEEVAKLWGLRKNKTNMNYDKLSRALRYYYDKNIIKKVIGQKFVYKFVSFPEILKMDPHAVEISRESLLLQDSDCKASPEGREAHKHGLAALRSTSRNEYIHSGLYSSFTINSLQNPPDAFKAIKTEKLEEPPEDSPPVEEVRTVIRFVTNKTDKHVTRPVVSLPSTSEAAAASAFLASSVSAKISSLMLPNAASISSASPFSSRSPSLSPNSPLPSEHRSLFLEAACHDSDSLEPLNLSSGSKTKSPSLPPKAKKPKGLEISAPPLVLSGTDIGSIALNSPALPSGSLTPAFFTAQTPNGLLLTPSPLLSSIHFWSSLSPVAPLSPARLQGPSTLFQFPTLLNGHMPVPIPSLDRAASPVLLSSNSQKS
Conditions: protein: recombinant; tags: N-terminal GST; dsDNA, one strand shown. The method, boiled down: as §1

Experiment [9] addresses T7, FEV (Homo sapiens, UniProt Q99581 1-238).
T7 sequence: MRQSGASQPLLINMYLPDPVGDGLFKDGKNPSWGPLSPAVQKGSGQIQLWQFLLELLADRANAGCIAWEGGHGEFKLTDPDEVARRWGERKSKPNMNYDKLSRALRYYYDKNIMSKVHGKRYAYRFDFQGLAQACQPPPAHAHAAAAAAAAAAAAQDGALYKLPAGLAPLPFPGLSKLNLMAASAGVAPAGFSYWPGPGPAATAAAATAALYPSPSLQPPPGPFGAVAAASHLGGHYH
Conditions: protein: recombinant; tags: N-terminal GST; dsDNA, one strand shown. Summed up:
as §1

Experiment [10] addresses ETV5 (Homo sapiens, UniProt P41161 1-510). Conditions: protein: recombinant; tags: N-terminal GST; dsDNA, one strand shown. Summed up:
as §1

The target in experiment [11] is HSF1 (Homo sapiens, UniProt Q00613 1-529). Conditions: protein: recombinant; tags: N-terminal GST; chain copies: 3; dsDNA, one strand shown. Summed up:
as §1

Experiment [12] addresses T8, SPIC (Homo sapiens, UniProt Q8N5J4 1-248).
T8 sequence: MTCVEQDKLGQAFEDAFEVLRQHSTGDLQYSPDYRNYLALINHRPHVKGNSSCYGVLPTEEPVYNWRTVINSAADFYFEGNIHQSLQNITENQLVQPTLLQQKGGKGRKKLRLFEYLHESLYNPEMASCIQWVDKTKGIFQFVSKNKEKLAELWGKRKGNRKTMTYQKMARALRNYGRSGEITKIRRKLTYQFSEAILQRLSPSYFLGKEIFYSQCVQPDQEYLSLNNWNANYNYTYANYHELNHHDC
Conditions: protein: recombinant; tags: N-terminal GST; dsDNA, one strand shown. Summed up:
as §1

The target in experiment [13] is ELF4 (Homo sapiens, UniProt Q99607 1-663). Conditions: protein: recombinant; tags: N-terminal GST; dsDNA, one strand shown. Summed up:
as §1

Experiment [14] deals with T9, ELK4 (Homo sapiens, UniProt P28324-2 1-405).
T9 sequence: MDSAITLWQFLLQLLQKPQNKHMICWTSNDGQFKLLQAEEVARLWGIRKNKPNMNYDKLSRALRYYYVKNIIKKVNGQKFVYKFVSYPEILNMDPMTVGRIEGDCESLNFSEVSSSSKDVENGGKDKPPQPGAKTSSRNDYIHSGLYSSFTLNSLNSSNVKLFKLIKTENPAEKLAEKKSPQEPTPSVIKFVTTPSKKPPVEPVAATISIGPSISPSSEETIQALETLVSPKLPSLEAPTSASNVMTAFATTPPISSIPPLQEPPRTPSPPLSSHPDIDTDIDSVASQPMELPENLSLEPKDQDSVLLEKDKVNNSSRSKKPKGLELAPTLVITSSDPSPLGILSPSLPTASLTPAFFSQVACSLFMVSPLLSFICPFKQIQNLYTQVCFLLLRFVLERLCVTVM
Conditions: protein: recombinant; tags: N-terminal GST; dsDNA, one strand shown. Summed up:
as §1

For experiment [15], the target named is T10, ETV2 (Homo sapiens, UniProt O00321 1-342).
T10 sequence: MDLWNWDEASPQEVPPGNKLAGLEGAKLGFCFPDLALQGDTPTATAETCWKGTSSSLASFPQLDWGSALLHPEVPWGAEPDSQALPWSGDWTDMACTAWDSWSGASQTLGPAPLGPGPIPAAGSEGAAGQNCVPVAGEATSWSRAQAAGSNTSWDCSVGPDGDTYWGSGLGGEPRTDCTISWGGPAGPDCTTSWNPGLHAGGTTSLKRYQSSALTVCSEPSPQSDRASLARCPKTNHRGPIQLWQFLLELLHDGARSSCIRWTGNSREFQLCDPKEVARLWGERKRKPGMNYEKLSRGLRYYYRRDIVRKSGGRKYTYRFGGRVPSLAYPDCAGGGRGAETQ
Conditions: protein: recombinant; tags: N-terminal GST; dsDNA, one strand shown. Summed up:
as §1

Experiment [16] deals with T11, ELF3 (Homo sapiens, UniProt P78545 1-371).
T11 sequence: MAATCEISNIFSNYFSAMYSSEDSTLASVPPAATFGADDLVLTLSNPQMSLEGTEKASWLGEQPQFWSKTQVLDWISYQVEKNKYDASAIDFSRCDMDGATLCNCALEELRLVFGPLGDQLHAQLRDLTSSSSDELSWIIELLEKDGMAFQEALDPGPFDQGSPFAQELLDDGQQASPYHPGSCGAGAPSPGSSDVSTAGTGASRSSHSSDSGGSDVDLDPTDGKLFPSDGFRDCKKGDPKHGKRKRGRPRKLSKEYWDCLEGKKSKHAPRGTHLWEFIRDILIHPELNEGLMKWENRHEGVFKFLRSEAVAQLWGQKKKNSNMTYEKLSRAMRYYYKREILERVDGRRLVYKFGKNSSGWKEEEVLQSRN
The note with it: protein: recombinant; tags: N-terminal GST; dsDNA, one strand shown. Summed up:
as §1

Experiment [17] addresses ETV1 (Homo sapiens, UniProt P50549 1-477). The note with it: protein: recombinant; tags: N-terminal GST; dsDNA, one strand shown. The method, boiled down:
as §1

Sequence of HSF1 (Q00613 whole entry): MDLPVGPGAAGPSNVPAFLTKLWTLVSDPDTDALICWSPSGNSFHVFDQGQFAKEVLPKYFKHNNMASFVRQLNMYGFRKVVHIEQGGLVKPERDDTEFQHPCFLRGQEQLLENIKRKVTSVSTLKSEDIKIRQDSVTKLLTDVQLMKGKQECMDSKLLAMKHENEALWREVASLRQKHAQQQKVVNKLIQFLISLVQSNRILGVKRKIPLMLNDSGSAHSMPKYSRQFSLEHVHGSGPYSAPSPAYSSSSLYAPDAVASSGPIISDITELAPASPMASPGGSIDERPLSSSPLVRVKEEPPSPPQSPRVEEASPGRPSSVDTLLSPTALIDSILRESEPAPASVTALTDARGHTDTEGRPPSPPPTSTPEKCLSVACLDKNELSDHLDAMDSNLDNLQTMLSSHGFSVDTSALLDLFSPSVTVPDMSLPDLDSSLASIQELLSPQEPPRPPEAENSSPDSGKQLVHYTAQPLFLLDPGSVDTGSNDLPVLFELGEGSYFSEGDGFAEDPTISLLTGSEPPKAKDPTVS
Sequence of ELF4 (Q99607 whole entry): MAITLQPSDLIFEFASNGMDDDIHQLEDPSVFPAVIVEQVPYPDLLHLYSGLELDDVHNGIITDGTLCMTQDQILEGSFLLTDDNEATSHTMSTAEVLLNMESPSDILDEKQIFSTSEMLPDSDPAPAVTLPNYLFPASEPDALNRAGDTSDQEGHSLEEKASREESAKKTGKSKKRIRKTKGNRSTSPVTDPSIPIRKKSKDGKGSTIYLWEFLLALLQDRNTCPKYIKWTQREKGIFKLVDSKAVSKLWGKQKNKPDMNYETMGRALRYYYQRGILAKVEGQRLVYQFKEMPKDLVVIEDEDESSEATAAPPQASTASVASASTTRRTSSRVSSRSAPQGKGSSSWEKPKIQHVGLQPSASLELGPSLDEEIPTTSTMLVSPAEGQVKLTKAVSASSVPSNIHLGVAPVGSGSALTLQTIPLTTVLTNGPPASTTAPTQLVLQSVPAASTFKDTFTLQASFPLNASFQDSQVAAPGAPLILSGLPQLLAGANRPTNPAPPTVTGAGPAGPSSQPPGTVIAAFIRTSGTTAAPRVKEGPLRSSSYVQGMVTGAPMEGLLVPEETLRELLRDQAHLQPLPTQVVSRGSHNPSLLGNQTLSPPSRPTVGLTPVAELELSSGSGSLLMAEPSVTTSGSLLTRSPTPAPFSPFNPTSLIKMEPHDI
Sequence of ETV1 (P50549 whole entry): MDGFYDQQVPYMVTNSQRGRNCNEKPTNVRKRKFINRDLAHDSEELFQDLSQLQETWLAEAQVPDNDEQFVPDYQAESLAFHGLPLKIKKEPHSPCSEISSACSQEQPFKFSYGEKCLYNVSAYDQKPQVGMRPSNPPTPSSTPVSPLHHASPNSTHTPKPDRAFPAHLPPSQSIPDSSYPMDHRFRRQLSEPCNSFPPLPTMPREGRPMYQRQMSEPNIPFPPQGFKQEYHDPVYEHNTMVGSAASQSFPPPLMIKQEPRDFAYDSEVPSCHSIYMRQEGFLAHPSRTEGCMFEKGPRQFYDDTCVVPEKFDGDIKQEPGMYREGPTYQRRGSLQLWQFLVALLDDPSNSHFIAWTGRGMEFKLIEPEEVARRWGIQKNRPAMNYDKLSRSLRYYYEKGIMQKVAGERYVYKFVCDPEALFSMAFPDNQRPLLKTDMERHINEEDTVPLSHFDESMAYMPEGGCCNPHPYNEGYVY
Sequence of SPIB (Q01892 whole entry): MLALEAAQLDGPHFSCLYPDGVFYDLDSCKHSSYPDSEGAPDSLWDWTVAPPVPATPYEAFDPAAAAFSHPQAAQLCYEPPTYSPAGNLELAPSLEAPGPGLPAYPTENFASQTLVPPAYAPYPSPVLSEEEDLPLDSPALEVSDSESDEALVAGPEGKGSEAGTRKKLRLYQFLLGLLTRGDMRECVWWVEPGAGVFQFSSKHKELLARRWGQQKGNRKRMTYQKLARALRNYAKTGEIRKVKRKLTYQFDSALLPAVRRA
Sequence of ETV5 (P41161 whole entry): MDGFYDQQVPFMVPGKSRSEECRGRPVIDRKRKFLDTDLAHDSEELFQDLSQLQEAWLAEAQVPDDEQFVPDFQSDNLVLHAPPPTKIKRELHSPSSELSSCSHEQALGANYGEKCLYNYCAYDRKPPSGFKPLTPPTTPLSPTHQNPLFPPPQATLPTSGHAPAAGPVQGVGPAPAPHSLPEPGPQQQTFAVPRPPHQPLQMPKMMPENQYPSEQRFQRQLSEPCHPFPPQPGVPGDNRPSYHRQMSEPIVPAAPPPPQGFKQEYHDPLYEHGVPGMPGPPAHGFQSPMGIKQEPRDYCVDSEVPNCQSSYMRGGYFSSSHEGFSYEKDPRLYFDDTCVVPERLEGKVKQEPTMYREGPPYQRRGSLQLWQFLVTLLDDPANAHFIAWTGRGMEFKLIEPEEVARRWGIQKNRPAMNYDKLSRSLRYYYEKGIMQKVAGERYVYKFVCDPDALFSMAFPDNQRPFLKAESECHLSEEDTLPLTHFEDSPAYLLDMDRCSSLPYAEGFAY
Sequence of ELF1 (P32519 whole entry): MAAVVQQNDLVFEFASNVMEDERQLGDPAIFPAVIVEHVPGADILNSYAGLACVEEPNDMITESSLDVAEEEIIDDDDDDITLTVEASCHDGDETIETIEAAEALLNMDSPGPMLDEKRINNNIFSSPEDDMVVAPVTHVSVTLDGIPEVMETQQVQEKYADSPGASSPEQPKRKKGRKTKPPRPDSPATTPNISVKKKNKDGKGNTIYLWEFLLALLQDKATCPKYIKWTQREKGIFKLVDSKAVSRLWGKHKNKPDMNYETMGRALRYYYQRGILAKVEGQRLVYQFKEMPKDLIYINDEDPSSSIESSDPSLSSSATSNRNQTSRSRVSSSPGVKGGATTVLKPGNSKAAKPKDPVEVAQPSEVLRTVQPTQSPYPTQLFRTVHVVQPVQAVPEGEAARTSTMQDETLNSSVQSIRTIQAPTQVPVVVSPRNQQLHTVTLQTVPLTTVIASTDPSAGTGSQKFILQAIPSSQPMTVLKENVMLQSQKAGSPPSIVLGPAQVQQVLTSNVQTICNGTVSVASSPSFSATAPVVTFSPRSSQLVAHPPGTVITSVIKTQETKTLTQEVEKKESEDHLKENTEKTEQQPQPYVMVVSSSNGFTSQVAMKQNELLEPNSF

Take CAACGA: the binding signal in [1] is 1.05 fold enrichment (6-mer frequency, TF over GST control); in experiment [2], 1.08 fold enrichment (6-mer frequency, TF over GST control); in [3], 1.08 fold enrichment (6-mer frequency, TF over GST control); in experiment [4], 1.07 fold enrichment (6-mer frequency, TF over GST control); in [5], 1.1 fold enrichment (6-mer frequency, TF over GST control); in experiment [6], 1.01 fold enrichment (6-mer frequency, TF over GST control). For the same sequence, the binding signal in experiment [7] was 1.03 fold enrichment (6-mer frequency, TF over GST control); in experiment [8], 1.09 fold enrichment (6-mer frequency, TF over GST control); in [9] it was 1.01 fold enrichment (6-mer frequency, TF over GST control); in [10], 1.02 fold enrichment (6-mer frequency, TF over GST control); in experiment [11], 1 fold enrichment (6-mer frequency, TF over GST control); in experiment [12] it was 1.1 fold enrichment (6-mer frequency, TF over GST control). Further, the binding signal in experiment [13] was 1.1 fold enrichment (6-mer frequency, TF over GST control); in experiment [14], 1.14 fold enrichment (6-mer frequency, TF over GST control); in experiment [15] it was 1.01 fold enrichment (6-mer frequency, TF over GST control); in experiment [16] it was 1.08 fold enrichment (6-mer frequency, TF over GST control); in [17], 1 fold enrichment (6-mer frequency, TF over GST control).
